Consider 101 molecules from PubChem BioAssay AID893 (National Center for Advancing Translational Sciences (NCATS), 2007).

Where “and” joins values, the source holds several entries; their conditions need not be identical. Identical values can stand only once. Hit rate of the full screen: of about 75,000 compounds, about 5,700 (7.6%) were called active. A call without a number means that no potency is given here. Another 7% or so got no clear call; they are omitted. This is one part of a sample in which actives are shown more often than they occur. Unmarked numbers belong to inactive results. Calls follow the shape of the dose curve; as a rule, active = well fitted inhibition curve with a large enough effect; inconclusive = small, poorly fitted or top-dose-only effect; inactive = no such curve, though single readings can be large or run the other way.
Potency is read from the fitted curve at half-maximal effect.

For this assay, the target named is 3-hydroxyacyl-CoA dehydrogenase type-2 (Homo sapiens) (UniProt Q99714). The assay can be described thus: qHTS Assay for Inhibitors of HSD17B4, hydroxysteroid (17-beta) dehydrogenase 4.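 Also: the protocol describes HADH2 (HSD17B10) and not the HSD17B4 of the title; nearly all actives have a fitted effect of over 70% in size.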 Particulars: recombinant HSD17B10, NADH fluorescence kinetic; series mostly up to 57.1 µM. In outline:
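Enzyme plus compound, 15 min room temperature; substrate mix added (NAD+ 1 mM, beta-hydroxybutyryl-CoA 90 uM final); plates read kinetically for NADH fluorescence. HADH2 was His-tagged, E. coli-derived, 20 nM.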
(In general: In qHTS, concentration-response curves come from the screen itself.)
As for `COc1ccc(NC(=O)Nc2cccc3cccnc23)cc1`, the Potency result was “inactive”.
On to `Cc1noc(NS(=O)(=O)c2ccc(NC(=O)C34CCC(CC3)C4)cc2)c1C`, for which the Potency entry is “inactive”.
Turning to `CCOC(=O)c1cc2cc(C)ccc2[nH]1`, the Potency entry was “inactive”.
For the molecule `FC(F)(F)c1cc(-c2ccco2)nc(N2CCOCC2)n1`, the Potency entry is “inactive”.
Still for that read-out and setting: with `COc1ccc2[nH]cc(CCNc3nc(-c4cccc(NS(C)(=O)=O)c4)nc4ccccc34)c2c1` the entry was “inactive”.
Same read-out and setting: with `Cc1ccc(C(=O)Nc2nnc(-c3cccs3)s2)cc1C` the figure was 25.1 µM (active); with `CCc1cc(=O)oc2cc(C)cc(OC(C)C(=O)O)c12` (stereo unspecified), 31.6 µM (active).
On to `CC(=O)Oc1cccc(N2C(=O)C3CC=C(Cl)CC3C2=O)c1` (stereo unspecified), for which the Potency result was “inactive”.
Take `O=c1oc2cc(O)ccc2cc1-c1ccc(F)cc1`: the Potency result is “inactive”.
On the same count and under the same terms, with `Cc1ccc(S(=O)(=O)NCc2nc3ccccc3c(=O)n2N)cc1` the entry was “inactive”; with `CCOc1ccc(N2C(=O)CC(N(O)c3ccccc3)C2=O)cc1` (stereo unspecified), “inactive”; with `Oc1ccc2c(c1)OCC1c3cc4c(cc3OC21)OCO4` (stereo unspecified), “inactive”.
On the same count and under the same terms, with `COCCNc1ncnc2ccc(-c3cccnc3)cc12` the figure was 31.6 µM (active); with `O=C(Cl)c1ccccc1[N+](=O)[O-]`, “inactive”; with `O=C(Nc1cccc(C(=O)N2CCCC2)c1)c1ccccc1`, “inactive”.
Consider `COc1ccc2c3c(c(=O)oc2c1OCC(=O)C(C)(C)C)CCCC3`, for which the Potency is 25.1 µM (active).
Still for that read-out and setting: with `COc1ccccc1CNc1ncnc2ccc(-c3c(C)noc3C)cc12` the entry was “inactive”; with `CCCOc1ccccc1C1CC(=O)Nc2cc3c(cc21)OCO3` (stereo unspecified), “inactive”.
Consider `Cc1ccc2nc(CC(=O)c3ccc4ccccc4c3)c(=O)[nH]c2c1`, for which the activity change, negative = inhibition was 5.47% [at 11.4 µM].
Consider `COc1ccc(-c2cc3ccc(OCc4nn[nH]n4)cc3oc2=O)cc1`, for which the Potency was 25.1 µM (active).
Turning to `CCOC(=O)C1CCCCN1Cc1ccc(OC)c(OC)c1OC` (stereo unspecified), the Potency result was “inactive”.
On the same count and under the same terms, with `Cc1ccnc(-n2sc3ccccc3c2=O)n1` the figure was 3.16 µM (active); with `CCCCN(CC)C(=O)CN(C)S(=O)(=O)c1cccc2nsnc12`, “inactive”.
On the same count and under the same terms, with `Nc1ccc(-c2nnc(-c3ccc(-c4ccccc4)cc3)o2)cc1` the figure was 5.01 µM (active); with `Cn1nnc2cc(C(=O)NCCC3=CCCCC3)ccc21`, “inactive”.
Still for that read-out and setting: with `COc1cc2[nH]c(=S)n(Cc3ccc(C)o3)c(=O)c2cc1OC` the entry was “inactive”; with `COc1cc(C2C(C(=O)Nc3ccccc3OC)=C(C)Nc3ncnn32)ccc1O` (stereo unspecified), “inactive”.
Consider `CCOC(=O)N1CCN(Cc2oc(CO)cc(=O)c2O)CC1`, for which the Potency result was “inactive”.
Regarding `NCC(=O)[C@@H](O)[C@H](O)[C@H](O)CO`, the activity change, negative = inhibition is 0.448% [at 11.4 µM].
Turning to `CCOC(=O)CCc1c(C)c2ccc(OCc3nn[nH]n3)c(C)c2oc1=O`, the Potency was 31.6 µM (active).
On the same count and under the same terms, with `COC(=O)[C@H]1C[C@@H]1[C@H](NC(=O)Oc1ccc(F)cc1)c1ccccc1` the entry was “inactive”; with `C=CCOC(=O)c1ccccc1C(=O)OCC=C`, “inactive”.
On the same count and under the same terms, with `COC(=O)[C@@]1(Cc2ccc(F)cc2)[C@H]2c3cc(C(=O)N4CCCC4)n(Cc4ccc(OC(F)(F)F)cc4)c3C[C@H]2CN1C(=O)c1ccccc1` the entry was “inactive”.
`CC(C)(C)NCC[C@@H](O)c1cc(C(F)(F)F)nc2c(C(F)(F)F)cccc12`: the activity change, negative = inhibition was 3.93% [at 11.4 µM].
For `O=C(c1ccc(F)cc1)C1CCN(CCCCc2ccccc2)CC1`, the Potency result was “inactive”.
Still for that read-out and setting: with `COC(=O)c1ccc(NC(=O)CSc2nnc(Cc3cccn3C)n2-c2ccc(F)cc2)cc1` the entry was “inactive”.
The same measure, in the same setting: with `Cn1c(N)c(C(=O)COC(=O)c2cc(C(F)(F)F)nc3c(C(F)(F)F)cccc23)c(=O)n(C)c1=O` the entry was “inactive”.
Still for that read-out and setting: with `Cc1cc(NC(=O)CSc2nnc(-c3ccc(Cl)s3)o2)no1` the figure was 31.6 µM (active).
For `O=C(O)C1C2C=CC(C2)C1C(=O)N1CCN(CCO)CC1` (stereo unspecified), the Potency entry was “inactive”.
Same read-out and setting: with `CCOC(=O)c1cc(NC(=O)SCC(=O)O)c(C)nc1C` the entry was “inactive”; with `Cc1cc(C(F)(F)F)nn1CC(=O)N1CCCC1`, “inactive”; with `Cn1cc(-c2nc3cnc(N4CCNCC4)nc3n(CCc3ccccc3)c2=O)c2ccccc21`, “inactive”.
Still for that read-out and setting: with `COc1ccc(-c2nc(CS(=O)CC(=O)NCc3cccnc3)c(C)o2)cc1OC` (stereo unspecified) the figure was 25.1 µM (active).
Still for that read-out and setting: with `Cc1cccc(OCc2nnc(SCn3nnc4ccccc4c3=O)o2)c1` the entry was “inactive”; with `Brc1cccc(-c2nnc3n2CCC3)c1`, “inactive”.
For `CCN1C(=O)c2cccc3c(N)ccc1c23`, the Potency entry was “inactive”.
For `Cc1nc2ccc(S(=O)(=O)NC(C(=O)N3CCCCCC3)C(C)C)cc2s1` (stereo unspecified), the Potency result was “inactive”.
The same measure, in the same setting: with `COCCNC(=O)C(c1ccc(C)o1)N(Cc1cccs1)C(=O)c1snc(C(N)=O)c1N` (stereo unspecified) the figure was 25.1 µM (active).
Consider `COCc1cc(C)nc(Nc2cc(C)ccc2C)c1C#N`, for which the Potency result was “inactive”.
Take `COc1ccc(Oc2ncc3nc(-c4ccc(F)cc4)c(=O)n(C)c3n2)cc1`: the Potency was 31.6 µM (active).
Turning to `COc1cc(OC)c(NC(=O)c2ccc(Br)o2)cc1Cl`, the Potency entry is “inactive”.
Still for that read-out and setting: with `O=C(c1cn(-c2ccccc2)nc1-c1cccnc1)N1CCCCC1` the entry was “inactive”; with `CCc1c(C)sc(NC(=O)c2ccc(Br)o2)c1C(=O)OC`, 31.6 µM (active).
`COC(=O)c1cn(CC(=O)NCc2cccs2)c2ccccc12`: the Potency result was “inactive”.
With `COc1ccc(S(=O)(=O)N(CCCN2CCCC2=O)Cc2cc3c(C)ccc(C)c3[nH]c2=O)cc1`, the Potency result is “inactive”.
As to `CC(C)Cn1c(N)c(C(=O)NCc2cccs2)c2nc3ccccc3nc21`, the Potency is 15.8 µM (active).
Still for that read-out and setting: with `CC1O[C@@H](Oc2c(-c3ccc(O)c(O)c3)oc3cc(O)cc(O)c3c2=O)C(O)C(O)C1O` (stereo partly specified) the entry was “inactive”; with `CCOc1ccc(OCC)c(NC(=O)CSc2nnc(Cn3cnc4ccccc43)n2C)c1`, “inactive”; with `Oc1ccc(-c2csc(Nc3cccnc3)n2)cc1`, “inactive”.
Same read-out and setting: with `CCCN1[C@H](C(=O)OC)C[C@@]2(O)[C@@H](O)[C@@H](O)[C@@H](O)C[C@@H]12` the entry was “inactive”.
With `CCn1c(SCC(=O)Nc2nc3ccc(OC)cc3s2)nnc1-c1ccoc1C`, the Potency result was “inactive”.
In the case of `OCCN1CCN(CC/C=C2\c3ccccc3Sc3ccc(C(F)(F)F)cc32)CC1`, the Potency entry is “inactive”.
Turning to `CCCOc1ccc2c3c(c(=O)oc2c1OCCC)CCC3`, the Potency was 12.6 µM (active).
The same measure, in the same setting: with `CCCCN(C)C(=O)C1CCN(Cc2ccccn2)CC1` the entry was “inactive”; with `CCn1c(=N)n(CC(=O)c2cccc(OC)c2)c2ccccc21`, “inactive”.
With `O=C(CSC1=Nc2ccccc2C2=NC(c3ccccc3)C(=O)N12)NCC1CCCO1` (stereo unspecified), the Potency is 31.6 µM (active).
The same measure, in the same setting: with `FC(F)(F)c1nnc2sc(-c3ccco3)nn12` the entry was “inactive”.
Same read-out and setting: with `O=C(c1c(Cl)nc2sccn12)N1CCCc2ccccc21` the entry was “inactive”.
Still for that read-out and setting: with `CN/C(=C\[N+](=O)[O-])NCCSCc1csc(CN(C)C)n1` the entry was “inactive”; with `Cc1cccc2cc(CN(Cc3ccc4c(c3)OCO4)Cc3nnnn3C3CCCC3)c(=O)[nH]c12`, “inactive”; with `O=c1[nH][nH]c(=O)c2cc(N3CCCC3)ccc12`, 31.6 µM (active).
Consider `CC(C)CO/N=C1/C[C@@H](O)[C@@H](O)[C@@H]2[C@@H]3C(=O)N(C[C@@H]4CCCO4)C(=O)[C@H]3CC[C@@H]12`, for which the activity change, negative = inhibition is 9.42% [at 11.4 µM].
For the molecule `C[C@H]1CC[C@H](C(=O)O)N[C@@H]1c1ccc(C#Cc2ccccc2)cc1`, the activity change, negative = inhibition was -1.28% [at 11.4 µM].
For the molecule `O=C(Oc1cccnc1)c1cc2ccccc2oc1=O`, the Potency is 25.1 µM (active).
On the same count and under the same terms, with `CC(C)(O)CCC(O)[C@@](C)(O)C1CC[C@]2(O)C3=CC(=O)C4CC(O)C(O)C[C@]4(C)C3CC[C@]12C` (stereo partly specified) the entry was “inactive”; with `Cc1ccc(CCn2c3c(c4ccccc42)CN(C)CC3)cn1`, “inactive”.
Turning to `CCn1c(SCC(=O)NCC2CCCO2)nc2cc(S(=O)(=O)N3CCCCC3)ccc21` (stereo unspecified), the Potency result was “inactive”.
In the case of `COC(=O)Cc1nc2ccccc2[nH]1`, the Potency result is “inactive”.
Regarding `C[N+](C)(CCCCCC[N+](C)(C)CCCN1C(=O)c2cccc3cccc(c23)C1=O)CCCN1C(=O)c2cccc3cccc(c23)C1=O`, the Potency was 25.1 µM (active).
Same read-out and setting: with `CCNCCCNCCCNCCCNCC` the entry was “inactive”.
For the molecule `CC1CCCC(NC(=O)CSc2nccn2C)C1C` (stereo unspecified), the Potency result was “inactive”.
In the case of `O=C(NCCN1C(=O)C2C3C=CC(C3)C2C1=O)Nc1ccccn1` (stereo unspecified), the Potency result was “inactive”.
Turning to `COc1ccc(Cl)cc1NC(=O)c1oc(C)nc1C`, the Potency entry was “inactive”.
Turning to `CCCNC(=O)OC[C@@H]1O[C@H](c2ccccc2)C=C[C@@H]1Oc1ccc(OC)cc1`, the activity change, negative = inhibition was -0.586% [at 11.4 µM].
As for `C#CCCCCCCCCCCCCCCCC(=O)O`, the Potency is 15.8 µM (active).
For the molecule `COc1ccc2[nH]c3cc4c(=O)c5cc(OC)ccc5[nH]c4cc3c(=O)c2c1`, the activity change, negative = inhibition was 3.71% [at 11.4 µM].
As for `CC(C)OC(=O)C(C#N)c1nc2ccccc2nc1N1CCN(Cc2ccccc2)CC1` (stereo unspecified), the Potency result was “inactive”.
With `Cc1cc(C)c2[nH]c(=O)c(C(c3nnnn3Cc3ccc4c(c3)OCO4)N3CCCC3)cc2c1` (stereo unspecified), the Potency entry was “inactive”.
On to `c1nnc2c3c4c(sc3ncn12)CCC4`, for which the Potency result was “inactive”.
Turning to `COc1ccc(CCN(Cc2cc3cccc(C)c3[nH]c2=O)C(=O)N2CCCC2)cc1OC`, the Potency entry was “inactive”.
On the same count and under the same terms, with `O=c1c(O)c(-c2ccc(O)cc2)oc2ccccc12` the figure was 25.1 µM (active).
Still for that read-out and setting: with `COc1cccc(N2CCN(C3CC(=O)N(c4ccc(Cl)cc4)C3=O)CC2)c1` (stereo unspecified) the entry was “inactive”.
Same read-out and setting: with `CCOC(=O)N1CCC(Nc2c(NCCN3CCN(c4cccc(Cl)c4)CC3)c(=O)c2=O)CC1` the entry was “inactive”; with `CCCCOC(=O)c1ccc(N2C(=O)CC(N3CCN(C/C=C/c4ccccc4)CC3)C2=O)cc1` (stereo unspecified), “inactive”; with `ON=C1/C(=N\O)CC2(C/C1=N/O)OCCO2`, “inactive”.
Take `COCCCNC(=O)c1ccc2c(c1)ncn2-c1ccccc1OC`: the Potency entry is “inactive”.
In the case of `Cn1c(-c2ccc(C(=O)c3ccccc3)s2)nc2ccccc21`, the Potency was 25.1 µM (active).
Same read-out and setting: with `COCc1nc2ccccc2n1Cc1ccccc1Br` the entry was “inactive”; with `COc1ccc(C(=O)NC(=O)CSc2nnc(-c3ccco3)n2-c2ccccc2)cc1`, “inactive”.
`CO[C@@H]1COC(=O)[C@H](Cc2ccccc2)NC(=O)C/C=C\[C@@H](C)[C@H](OC)COC(=O)[C@@H](C)NC(=O)C/C=C\[C@H]1C`: the activity change, negative = inhibition is 5.16% [at 11.4 µM] and 0.0428% [at 11.4 µM].
As for `Cc1ccc(S(=O)(=O)N2C3C=CC(C3)C2C(=O)O)cc1` (stereo unspecified), the Potency result is “inactive”.
